According to PubChem BioAssay (NCI):
The panel holds about 83,000 compounds, 20% with a hit somewhere; the sample as a whole holds those more often.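 Compound tested at a single concentration for 48 hours in 96-well plates; a percent growth value below 10 was scored as active.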 A number with no mark means an inactive call. Activity calls are given as the source filed them.

Key:
Experiment in all cases: NCI-60 one-dose screen, 48 h (100 = growth as untreated, 0 = no growth, -100 = all killed)
Details in all cases: 10 µM
[1] = tested on: SK-MEL-2 melanoma
[2] = tested on: EKVX NSCLC
[3] = tested on: UO-31 renal
[4] = tested on: TK-10 renal
[5] = tested on: ACHN renal
[6] = tested on: CAKI-1 renal
[7] = tested on: A498 renal
[8] = tested on: CCRF-CEM leukemia
[9] = tested on: MOLT-4 leukemia
[10] = tested on: SN12C renal

SMILES	growth [1]	growth [2]	growth [3]	growth [4]	growth [5]	growth [6]	growth [7]	growth [8]	growth [9]	growth [10] [%]
CONC[C@]1(C)C=C2C(=O)[C@](C)(O)C3(CC3)C(C)=C2[C@H]1O	-100% (active)	-45.3% (active)	-24.8% (active)	7.09% (active)	-25.7% (active)	-0.623% (active)	-29.7% (active)	4.58% (active)	-13.9% (active)	
CCCCCCCCCCCCCCCCCCCC(=O)NCCc1c[nH]c2ccc(OC(=O)CCCC(=O)OCCOOCCOOCCOOCCOOCCOOCCOOCCOOCCOOCCOOCCOOCCOOCCOC)cc12	78.1%	83.1%	45.4%	120%	59.9%	73.7%	116%		-4.66% (active)	
CN1C(=O)N(C)C2SC(N/N=C/c3ccccc3F)=NC21 (configuration not stated)	56.4%	86.4%	60.6%	83.6%	85.5%	67.4%	82.4%	67.3%	44.5%	
CO[C@@H]1CSSC1Cn1nc(-c2ccc(Oc3ccccc3)cc2)c2c(N)ncnc21 (some centres not stated)	27.2%	25.3%		20.3%	40.4%	32.4%	80.8%	-8.26% (active)	-16.6% (active)	
N#Cc1ccc(-c2nn(-c3ccc(C(=O)O)cc3)cc2CNc2cc(Cl)cc(Cl)c2)cc1	81.7%	63.3%	33.2%	111%	55.3%	63%	103%	13.7%	15.8%	
COc1ccc2ncc(C#Cc3cncc(C(=O)Nc4ccc(CN5CCN(C)CC5)c(C(F)(F)F)c4)c3)n2n1	-55.3% (active)	-99.7% (active)	-90.1% (active)		-98.3% (active)	-75.8% (active)	31.7%	2.67% (active)	-26.7% (active)	
COc1ccc(-c2nc(Nc3ccccc3S(N)(=O)=O)c3ccccc3n2)cc1	110%	65%	29.2%	67.4%	15.3%	7.47% (active)	92%	64.1%	21.1%	
Cn1cc(-c2cc(N)n3nc(-c4c[nH]c5ccc(Br)cc45)cc3n2)c2cc(Br)cnc21	-83.6% (active)	-84.1% (active)	-70.9% (active)	-81.9% (active)	-93.2% (active)	-69.1% (active)	-86.5% (active)	-32.1% (active)	-28.6% (active)	
O=C(Cn1cc(CSc2nnc3oc4ccccc4n23)nn1)Nc1ccc(Br)cc1	71.5%		74.2%	85.8%	75.2%	71.2%	119%	97.9%		61.5
N#Cc1c(NC(=O)c2ccc(C(F)(F)F)c(Cl)c2)sc2c1CCC(=O)C2	-9.04% (active)	-79.9% (active)	-98.8% (active)	16%	-96.5% (active)	-72% (active)	74.1%	5.53% (active)	-6.19% (active)	
O=C1NC(=NC23CC4CC(CC(C4)C2)C3)N/C1=C\c1ccc2ncoc2c1	-92.4% (active)	-14% (active)	1.68% (active)	24.2%	-10.4% (active)	7.48% (active)	-5.36% (active)	-6.48% (active)	10.6%	
CN(C(=O)c1ccc(C(F)(F)F)cc1C(F)(F)F)c1sc2c(c1C#N)CCC(=O)C2	96.8%	73.7%	62.4%	94.2%	82.7%	61.3%	125%	-0.48% (active)	36.4%	
CC(=O)Nc1ccc(-c2cn(-c3cccc(C(=O)Nc4cc(CN5CCOCC5)cc(C(F)(F)F)c4)c3)nn2)cn1	-84.6% (active)	-88.1% (active)	-93.5% (active)		-100% (active)		-95.5% (active)	-5.47% (active)	-22.2% (active)	
N#Cc1c(NC(=O)c2ccc(C(O)(C(F)(F)F)C(F)(F)F)cc2)sc2c1CCC(=O)C2	-27.4% (active)	-89.6% (active)	-98.8% (active)	2.24% (active)	-98.3% (active)		13.6%	1.92% (active)	-40.9% (active)	
Cc1ccc(/C=C/C(=O)c2ccc(S(=O)(=O)NCCNc3nc(Nc4ccc(F)cc4)nc(N(C)C)n3)cc2)cc1	84.5%	30.7%	36.8%		11.9%	29.3%	37.3%	17.6%	10.1%	
